Measured values reported in PubChem BioAssay.
A number with no mark means an inactive call. No rule for the calls is given here.

The molecules below were run against Pantothenate synthetase (Mycobacterium tuberculosis (strain ATCC 25618 / H37Rv)) (UniProt P9WIL5) (assay: Recombinant Mtb pantothenate synthetase (PanC) inhibitors, coupled enzyme, confirmatory (AID 375;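 also: 0% = full reaction with vehicle and 100% = no enzyme background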)). Conditions: coupled enzyme assay; at 10 µM, hits give high values.
Chain of Pantothenate synthetase (Mycobacterium tuberculosis (strain ATCC 25618 / H37Rv)) (P9WIL5 whole entry, looked up): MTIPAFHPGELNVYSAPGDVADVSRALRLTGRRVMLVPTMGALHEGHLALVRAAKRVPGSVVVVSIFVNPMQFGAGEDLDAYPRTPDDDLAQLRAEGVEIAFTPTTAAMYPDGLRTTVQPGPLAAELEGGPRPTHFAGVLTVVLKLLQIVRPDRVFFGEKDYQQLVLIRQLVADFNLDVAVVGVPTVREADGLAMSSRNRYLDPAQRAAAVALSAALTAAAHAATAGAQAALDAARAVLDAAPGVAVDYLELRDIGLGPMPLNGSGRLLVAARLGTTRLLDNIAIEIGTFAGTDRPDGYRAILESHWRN

Compound	inhibition [%]
Nc1ccc(C(=O)OCCCc2nc3ccccc3[nH]2)cc1	3
CCN(CCCNC(=O)CCNC(=O)Cn1ccc2ccccc2c1=O)c1ccccc1	1
COc1cc(OC)cc(-c2nc3cc(C)ccc3o2)c1	3
Nc1nc(-c2ccc(Cl)cc2)cc(C(F)(F)F)n1	0
CC(Oc1ccc2oc(-c3ccccc3)c(C(=O)O)c2c1)C(=O)O (stereo not drawn)	0
C=C(C)COc1ccc(-c2nc(N)ncc2Oc2ccccc2OCC)c(O)c1	1
CC(C)=CC(=O)OCC(=O)NC(=O)NC(C)(C)C	0
CCN(CC)CCNC(=O)CCn1c(=S)[nH]c2cc3c(cc2c1=O)OCO3	0
COCCCN(C)C1CCN(C(=O)Nc2ccc(F)cc2)CC1	0
CN1CCN(/C=N/c2sc3c(c2C#N)CCCCC3)CC1	4
COc1ccccc1CNS(=O)(=O)c1cccc(S(=O)(=O)N2CCOCC2)c1	0
CCc1nc(C)c(-c2ccccc2)c(=O)[nH]1	6
CCN(C1CCCCC1)S(=O)(=O)c1ccc(OC)c(C)c1	0
CCNc1nc(NC(C)C)nc(N(C#N)CCOc2ccc(Cl)cc2Cl)n1	7
N#CC(C(=O)Nc1ccccc1)=C1CCCCC1	7
O=C(/C=C1\NC2(CCCC2)Cc2ccccc21)N1CCOCC1	0
COc1ccc(-c2nc(CSCC(=O)N3CCc4ccccc4C3)c(C)o2)cc1OC	0
O=S(=O)(Nc1cccnc1)c1cc(Cl)ccc1Cl	0
O=C(Cn1nnc(-c2ccc(CN3CCOCC3)cc2)n1)NC1CCCCC1	12
CCCCCn1c2nc3ccccc3nc2c2c(=O)n(CC(C)C)cnc21	7
COc1ccc(CCNC(=O)c2ccc(N3CCCC3=O)cc2)cc1OC	0
CCOC(=O)Cc1nn2c(=O)cc(C)nc2s1	0
CN(C)CCCn1c(N)c(C#N)c2nc(C#N)c(C#N)nc21	0
